USP10 inh: blocks human USP10 ubiquitin-rhodamine cleavage | purified USP10, Ub-rhodamine fluorescence, 60 min | inhibition, % at 20 µM | 1.1% of 47,000 active | AID 1645856
USP7 inh: inhibitors of human USP7 deubiquitinase. Q93009. purified USP7, Ub-rhodamine cleavage fluorescence. inhibition, % at 20 µM. 0.3% of 47,000 active
OTUD3 block: blocks human OTUD3 ubiquitin-rhodamine cleavage; Q5T2D3; purified OTUD3, Ub-rhodamine fluorescence, 2 h; inhibition, % at 25 µM; 0.7% of 47,000 active; AID 1645858
Target sequence (Q5T2D3 whole entry, looked up): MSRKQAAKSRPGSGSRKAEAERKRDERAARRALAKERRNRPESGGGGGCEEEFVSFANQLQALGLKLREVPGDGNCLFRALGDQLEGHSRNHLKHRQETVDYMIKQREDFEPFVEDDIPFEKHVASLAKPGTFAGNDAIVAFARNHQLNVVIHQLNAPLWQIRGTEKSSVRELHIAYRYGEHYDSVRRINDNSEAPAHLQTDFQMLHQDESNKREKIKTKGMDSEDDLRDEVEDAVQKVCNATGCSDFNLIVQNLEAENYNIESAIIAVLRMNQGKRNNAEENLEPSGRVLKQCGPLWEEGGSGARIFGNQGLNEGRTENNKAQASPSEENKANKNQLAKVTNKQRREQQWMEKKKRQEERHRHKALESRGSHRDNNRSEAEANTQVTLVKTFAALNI
UCHL1 block: blocks human UCHL1 ubiquitin-rhodamine cleavage; 0.2% of 47,000 active; purified UCHL1, Ub-rhodamine cleavage fluorescence; inhibition, % at 20 µM; P09936; AID 1645859
Numbers stand for hits; – = inactive. Hits are enriched below; roughly 1.5% of the tested compounds scored in any of these assays. Cut-off read from the data, not from the text of the source: active = inhibition above about 30%; inactive = the rest.

SMILES	USP10 inh	USP7 inh	OTUD3 block	UCHL1 block
CCCCc1ccc(-c2cc(C(=O)NCCN3CCOCC3)c3cc(Br)ccc3n2)cc1	–	–	30	–
Cc1ccc(Nc2nc(O)c(CC(=O)Nc3cccc(Cl)c3C)s2)cc1C	30	–	–	–
CCOc1ccccc1-c1cc(NC(=O)c2cc3ccc4cccnc4c3[nH]2)on1	53	–	–	–
Cc1cc(O)c2c3c(c(O)cc2c1)C(=O)c1c(O)cccc1C3=O	–	60	67	67
COc1ccc2nc(NC(=O)c3cc4ccc5cccnc5c4[nH]3)sc2c1	33	–	–	–
CCc1cccc(C)c1NC(=O)Cn1c(C(C)NC(=O)c2ccc(C)cc2)nc2ccccc21 (stereo not given)	44	–	–	–
O=C(COc1ccccc1)N(Cc1ccccc1O)c1ccccc1Cl	–	–	–	–
c1nc2onc(C3CCCC3)c2cc1-c1nnc(C2CC2)o1	–	–	–	–
COc1ccc2c(c1)c(=O)c(S(=O)(=O)c1ccc(F)cc1)cn2Cc1cccc(F)c1	39	–	–	–
Cc1ccc2nc(CNc3ccc(F)cc3C)cc(=O)n2c1	–	–	42	32
N#Cc1ccc(NC(=O)Nc2cccn(Cc3c(F)cccc3Cl)c2=O)cc1	–	–	–	–
CN(C)C(=O)N1CCN(S(=O)(=O)c2ccccc2)CC2(CNC(=O)C2)C1 (stereo not given)	–	–	–	–
O=C(Nc1ccccc1Cc1ccccc1)c1nc2n(n1)-c1ccccc1S(=O)(=O)N2	46	–	–	–
O=C(CCC(=O)c1ccc(F)cc1)Nc1cccc(S(=O)(=O)Nc2cccc(Cl)c2)c1	32	–	–	–
CCCCCCCCCC(CCCCCCCCCC(=O)O)O[C@H]1O[C@@H](COC(C)=O)[C@H](O)[C@@H](O)[C@H]1OC(=O)CC(=O)O (stereo not given in full)	68	–	–	–
Cc1ccc(C(C)C)c(OCC(=O)Nc2ccc(S(=O)(=O)Nc3cc(C)nc(C)n3)cc2)c1	–	–	–	–
Cc1cc(C2CN(C(=O)c3ccc4c(c3)OCO4)CCO2)nc(C)n1 (stereo not given)	–	–	–	–
O=C(Nc1nc2ccccc2s1)c1cc2ccc3cccnc3c2[nH]1	35	–	–	–
Cc1cccc(NC(=O)CSc2nnc(-c3n[nH]c4c3CCC4)n2N)c1C	–	–	–	–
O=C(NCC1(c2ccccc2)CCC1)c1nc2n(n1)-c1ccccc1S(=O)(=O)N2	39	–	–	–
COc1ccc2cc(C(=O)NCc3ccccn3)[nH]c2c1	–	–	–	–
CN1CC(c2nc3ccccc3n2Cc2cccc(Cl)c2)CC1=O (stereo not given)	–	–	–	–
COc1ccc(OC)c(NC(=O)C2Cc3ccccc3N2C(=O)c2ccccc2)c1 (stereo not given)	–	–	–	–
Cc1ccc(Cl)cc1NS(=O)(=O)c1ccc2c(c1)NC(=O)CC(=O)N2	–	–	–	–
CCOC(=O)c1ccc(NC(=O)Cc2sc(Nc3ccc(O)cc3)nc2O)cc1	–	–	–	–
SMILES	USP10 inh	USP7 inh	OTUD3 block	UCHL1 block
CC(NC(=O)c1ccccc1)c1nc2ccccc2n1CC(=O)Nc1ccc(F)cc1 (stereo not given)	–	–	–	–
COc1cccc(C(CC(=O)Nc2ccc3c(c2)OCCO3)n2cccc2)c1 (stereo not given)	–	–	–	32
O=C1CC(c2cc(F)ccc2F)c2cc3c(cc2N1)OCCO3 (stereo not given)	–	–	–	–
CCOC(=O)c1ccc(NC(=O)Cn2cnc3c(nnn3-c3cccc(Cl)c3)c2=O)cc1	–	–	–	–
COc1ccc(CSc2nc3ccncc3n2CC(=O)Nc2ccc(C)cc2C)cc1	–	–	34	–
CC(=O)N1CCc2cc(S(=O)(=O)NC(Cc3ccccc3)C(=O)Nc3cccc(Cl)c3C)ccc21 (stereo not given)	55	–	38	–
Cc1cccc(C(C)C)c1NC(=O)Cn1c(COc2ccccc2)nc2ccccc21	–	–	–	–
O=c1ccc(S(=O)(=O)N2CCCCCC2)cn1Cc1cccc(F)c1	–	–	–	–
Cc1ccc(NC(=O)CSc2nnc(-c3n[nH]c4c3CCC4)n2N)cc1C	36	–	–	–
Cc1nc(-c2ccccc2C(=O)O)cc(C2CCN(C(=O)C(C)(C)C)C2)n1 (stereo not given)	–	–	–	–
COC(=O)CC[C@H]1CNC(=O)[C@@H]2[C@@H](CCN2Cc2ccccn2)N1C	–	–	–	–
COc1cc(NS(=O)(=O)c2ccc(NC(=O)COc3ccc(C)cc3Br)cc2)nc(OC)n1	38	–	–	–
Cc1ccc(NC(=O)C2CCN(C(=O)c3cc(-c4ccncc4)n[nH]3)CC2)cc1Cl	–	–	39	–

Source: PubChem BioAssay (Buhrlage Lab, Dana-Farber Cancer Institute and Novartis Institutes for BioMedical Research (Cambridge, Mass))
